Results filed as inconclusive are left out. Values without a mark were called inactive. Activity calls are given as the source filed them. Calls follow the shape of the dose curve; as a rule, active = well fitted inhibition curve with a large enough effect in the repeat runs; inconclusive = weak or mixed curves; inactive = no such curve, though single readings can be large or run the other way.
Biological target: Cytochrome P450 2C9 (Homo sapiens) (UniProt P11712)
Test: Cytochrome P450 Family 2 Subfamily C Member 9 (CYP2C9) small molecule antagonists: luciferase reporter qHTS assay (AID 1671198); also: nearly all actives have a fitted effect of over 50% in size
Conditions: P450-Glo CYP2C9 enzyme assay, luciferin luminescence; series mostly up to 115 µM; activity change, negative = inhibition: at the top concentration
Description: U.S. Tox21 Program National Center for Advancing Translational Sciences [NCATS] U.S. Environmental Protection Agency [EPA] National Institutes of Environmental Health Sciences [NIEHS] National Toxicology Program [NTP] U.S. Food and Drug Administration [FDA] Tox21 Assay Overview: Cytochrome P450 (CYP) enzymes are membrane-bound hemeproteins that play a key role in metabolism of drugs and xenobiotics. Evaluation of the effect of chemicals on CYP isozymes is useful to minimize the adverse drug reactions and toxicities in drug development process. Tox21 chemicals were tested for their effect on CYP enzyme activities by using P450-Glo (TM) screening systems (Promega Corporation, Madison, WI). These systems provide a luminescent method containing proluciferin substrates and are converted to luciferin products by CYP isozymes. The luciferin products formed are detected with a luciferin detection reagent, and the amount of light produced is proportional to CYP activity. P450-Glo (TM) CYP2C9 screening system (Catalog. No. V9790) was used to detect the compounds that interfere in CYP2C9 activity.
Tox21 Assay Protocol Summary: Two ul of enzyme-substrate mix was dispensed into medium binding white/solid 1536-well plates (Greiner Bio-One North America Inc., Monroe, NC) using a BioRaptr Flying Reagent Dispenser (FRD, Beckman Coulter, Brea, CA). […] The assay plates were incubated at room temperature for 10 min. Then 2 ul of NADPH regeneration solution was added to each well of the assay plates using an FRD and incubated at 37C for 1 h. The reaction was stopped by adding 4 ul of detection reagent using an FRD and after 20 min incubation at room temperature the luminescence signal was measured using a ViewLux plate reader (Perkin Elmer, Shelton, CT). Data were expressed as relative luminescence units.
% is scaled to controls: 0 for no effect and ±100 for the full control effect; potency is read from the fitted curve at half-maximal effect.

Chain of Cytochrome P450 2C9 (Homo sapiens) (P11712 whole entry, looked up): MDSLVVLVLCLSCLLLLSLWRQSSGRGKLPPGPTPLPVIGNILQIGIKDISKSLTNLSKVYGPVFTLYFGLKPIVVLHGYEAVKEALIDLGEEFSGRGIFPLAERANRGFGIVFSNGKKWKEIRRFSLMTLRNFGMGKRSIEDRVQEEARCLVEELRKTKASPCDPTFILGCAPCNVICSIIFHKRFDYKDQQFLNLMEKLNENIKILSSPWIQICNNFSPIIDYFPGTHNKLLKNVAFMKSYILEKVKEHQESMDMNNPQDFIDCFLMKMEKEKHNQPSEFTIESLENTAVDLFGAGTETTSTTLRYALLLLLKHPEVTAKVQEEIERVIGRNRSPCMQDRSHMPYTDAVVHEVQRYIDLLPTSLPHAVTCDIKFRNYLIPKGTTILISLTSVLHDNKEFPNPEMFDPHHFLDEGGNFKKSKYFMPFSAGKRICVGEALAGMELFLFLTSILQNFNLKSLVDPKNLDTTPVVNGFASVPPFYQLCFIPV

SMILES	activity change, negative = inhibition	Potency
C[C@@H](O)C(=O)O	-17.7%	–
NCCOCCN	-13%	–
O=C(CCCCC(=O)Nc1c(I)cc(I)c(C(=O)O)c1I)Nc1c(I)cc(I)c(C(=O)O)c1I	-0.488% [at 53 µM]	–
CCC(C)C(=O)OCCc1ccccc1 (stereo not given)	-12.8%	–
Cc1ccc(C)c([N+](=O)[O-])c1	-10.8%	–
CC(=O)C(C)O (stereo not given)	-4.03%	–
Cc1ccc(C(C)NC(=O)[C@@H](NC(=O)OC(C)C)C(C)C)cc1 (stereo not given in full)	–	31.6 µM (active)
CC(Oc1cc(Cl)ccc1Cl)C(=O)O (stereo not given)	–	71 µM (active)
CC(=O)CC(=O)OC(C)(C)C	-9.06%	–
CCCCCCCCCCOC(C)=O	-5.69%	–
CN(C)CCN(C)CCO	-8.03%	–
O=C(Cl)c1ccccc1[N+](=O)[O-]	-15.2%	–
c1ccc2c(CC3=NCCN3)cccc2c1	0.0944% [at 53 µM]	–
CC1(C)[C@H]2CC[C@](C)(C2)[C@H]1O	-0.596%	–
c1ccc(B(c2ccccc2)c2ccccc2)cc1	–	31.7 µM (active)
CC(N)CCCC(C)(C)O (stereo not given)	1.38% [at 53 µM]	–
CC(CO)(CO)CO	-5.11%	–
CCCCCCCCCCCCCCC(=O)NC(CO)CCCCCCCCCCCCCC (stereo not given)	-4.5%	–
Cc1c(Cl)cccc1Cl	-7.47%	–
CCCCCCCCCCCCCBr	-4.6%	–

SMILES	activity change, negative = inhibition	Potency
CO[C@@]1(NC(=O)Cc2cccs2)C(=O)N2C(C(=O)O)=C(COC(N)=O)CS[C@@H]21	-11.9% [at 53 µM]	–
COC(=O)c1cccc(Cl)c1	-8.94%	–
C=CCCCC	-2.05%	–
CC(=O)O[Si](C)(OC(C)=O)OC(C)=O	-4.9%	–
O=C(O)[C@H](O)c1ccccc1	-0.494% [at 53 µM]	–
O=C(O)CONC(=O)c1ccccc1	-8.45%	–
CCOCCOCC	-0.767%	–
Cc1ncc([N+](=O)[O-])n1CC(C)O (stereo not given)	-16.8% [at 53 µM]	–
CCc1occc(=O)c1O	-9.62%	–
COC(C)(OC)OC	-1.37%	–
CC1=C(C(=O)O)N2C(=O)[C@@H](NC(=O)[C@H](N)C3=CCC=CC3)[C@H]2SC1	2.87% [at 53 µM]	–
O=C(NCN1CCOCC1)c1cnccn1	2.11% [at 53 µM]	–
CC(O)CC(C)O (stereo not given)	3.32%	–
COC(=O)/C=C\C(=O)O	-9.54%	–
COc1nc(N)nc2nc[nH]c12	-17.8%	–
Cn1c(=O)c2[nH]c(Br)nc2n(C)c1=O	-8.77% [at 53 µM]	–
CNCCS(=O)(=O)O	-17.8%	–
C=CCN1C[C@H](C(=O)N(CCCN(C)C)C(=O)NCC)C[C@@H]2c3cccc4[nH]cc(c34)C[C@H]21	7.52% [at 53 µM]	–
CCCC(=O)OCCC(C)CCC=C(C)C (stereo not given)	–	20 µM (active)
OCC(O)CN1CCN(c2ccccc2)CC1 (stereo not given)	-0.172% [at 53 µM]	–

— PubChem BioAssay (Tox21)
